Compound activity: PubChem BioAssay, National Center for Advancing Translational Sciences (NCATS)
Rows were chosen to be rich in hits. Some 3.2% of all compounds tested hit in one or more screens of this group.
Nrf2 activator = activators of Nrf2 (ARE) signaling; AREc32 ARE-luciferase reporter (MCF7-derived line), luminescence, 24 h; Potency, µM (titrated, usually from 46.1 µM), actives largely listed as activators; 410,000 tested, 0.31% active; AID 624171; further: nearly all actives have a fitted effect of over 65% in size
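AREc32 cells carrying an ARE-driven firefly luciferase reporter were seeded at 1000 cells/well in OPTI-MEM with 5% FBS, then exposed to compound for 24 hr at 37 deg C. Luminescence was read with Steady-Glo after 30 min at RT.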
IL2 activator = activators of IL-2 | IL-2 activation reporter assay, cell-based qHTS; stimulated with anti-CD3/CD4/CD28 beads; in transgenic mouse T cells | activation, % (series mostly up to about 46 µM) | 360,000 tested, 0.065% active | AID 652025; in the data active means activation above about 50%; inconclusive means mostly about 30% to 49%
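Unstimulated transgenic mouse T cells preincubated 60 min with compound, then stimulated with anti-CD3/anti-CD4-coated beads plus anti-CD28 for 18 h at 37 degrees C. IL-2 response read as EGFP and DsRed fluorescence by plate cytometry.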
Nrf2 inh = Nrf2 pathway inhibition | AID 504444 | A549 ARE-Fluc reporter, luciferase luminescence, 18-24 h | Potency, µM (highest dose often 46 µM), actives largely listed as inhibitors | 360,000 tested, 2.1% active; further: nearly all actives have a fitted effect of over 60% in size
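In this cell-based qHTS, ARE-driven firefly luciferase in A549 cells reports Nrf2 activity; the luminescent signal after BugLite lysis is the measured value, with a prior CellTiter-Fluor read for cell health.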
BRCA1 expr up = BRCA1 expression activation | MCF7-BRCA1-FFLuc reporter, luminescence, 48 h; response scale: scaled: vehicle 0%, 10 µM genistein 100% | Potency, µM (doses to about 46.1 µM), most hits filed as activators | 380,000 tested, 1.1% active; further: nearly all actives have a fitted effect of over 80% in size
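Reporter cells (MCF7, BRCA1 promoter-firefly luciferase) received library compounds across a concentration series for 48 h. End-point luminescence was measured and concentration-effect curves derived after normalization.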
p53 reactivator = mutant p53 re-activation in reporter cells. 320,000 tested, 0.063% active. H1299 p53-A138V BP100-luciferase reporter, luminescence, 24 h. Potency, µM (top dose mostly 92.2 µM), usual class: activators; further: nearly all actives have a fitted effect of over 45% in size
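H1299 (p53-null), stable ts p53-A138V + BP100-Luc; 1000 cells/well, Opti-MEM/10% FBS; cpd 4 pt, 1:5; 24 h, 37 deg C, 5% CO2; detection reagent 10 min RT; luminescence.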
A549 viability = counter-screen for Nrf2 inhibitors: cytotoxicity in A549 cells; Potency, µM (doses to about 46 µM), most hits filed as inhibitors; A549 ARE-Fluc cells, CellTiter-Fluor viability, 18-24 h; 390,000 tested, 0.16% active
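Cytotoxicity counterscreen: CellTiter-Fluor fluorescence was measured in A549 ARE_Fluc cells after 18-24 h of compound exposure in a concentration series. The subsequent BugLite luminescent read reports ARE-luciferase activity.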
Hits are given with their value; 0 = inactive; ? = inconclusive; - = no result given; [ ] = another dose, or the depositor's remark. Unless noted, the call rests on the fitted dose curve; in most records, active means well fitted curve in the direction sought with a large enough effect; inconclusive means small, poorly fitted or top-dose-only effect, or another doubt; inactive means no such curve, though single readings can be large; an effect the other way counts as inactive or inconclusive.

SMILES	Nrf2 activator	IL2 activator	Nrf2 inh	BRCA1 expr up	p53 reactivator	A549 viability
Cc1nc2ccc(NC(=O)Cc3cccc(F)c3)cc2s1	0	0	0	0	0	0
CNC(=O)c1cccc(NC(=O)c2cc(-c3ccccc3)nc3c2cnn3C(C)C)c1	0	0	20.6µM	0	0	0
Cc1cc2c(s1)c1cnn(Cc3cc(F)c(F)c(F)c3F)c(=O)c1n2C	-	-	0	-	-	0
COc1ccc(OC)c(NC(=O)CCc2nc(-c3ccc(C)cc3)no2)c1	0	-	0	0	-	0
CCN(CCc1ccccc1)c1ccc2c(c1)C1CC2CCN1C(=O)OCc1ccccc1 (configuration not stated)	0	0	0	0	-	0
CC(C)C[C@@H](CN1CCCC1CN1C(=S)NC[C@@H]1Cc1ccc(O)cc1)N1C[C@H](Cc2ccccc2)N(CC2CCCCCC2)C1=S (some centres not stated)	0	0	0	0	-	0
CCCCN(CC)CCNC(=O)CCn1cnc2onc(-c3ccc(F)cc3)c2c1=O	0	-	?	-	-	0
CCOc1ccc(OCC)c(NC(=O)CSc2nc3cccnc3n2C)c1	0	0	?	0	0	0
CCC1(c2ccc(F)cc2)NC(=O)N(CC(=O)N2CCN(S(=O)(=O)c3ccc(C)cc3C)CC2)C1=O (configuration not stated)	0	0	18.4µM	0	-	0
O=C(CNC(=S)N(Cc1ccccc1)Cc1ccccc1F)NCc1ccccc1	0	0	?	0	0	0
Fc1ccc(Cc2cn3cc(-c4ccc(Cl)cc4)nc3s2)cc1	0	-	?	0.891µM	-	0
COc1cccc(Cn2cnc3c(sc4nc(C)cc(C)c43)c2=O)c1	0	0	0	0	0	0
Cn1c(=O)c2c(SCC(=O)Nc3ccc4c(c3)OCCO4)nc(CC(C)(C)C)nc2n(C)c1=O	0	0	7.31µM	0	0	?
Cc1cc(C(=O)COc2cccnc2[N+](=O)[O-])c(C)n1-c1ccccc1	0	0	2.9µM	0	0	0
CCc1nn(CC(=O)N(C)Cc2ccccc2)c(=O)c2cc3sccc3n12	0	-	0	-	-	0
O=C(NCCSc1ccccn1)c1ccc(Cl)cc1	0	0	?	?	?	0
Cc1ccc(CSc2nnc(SCC(=O)N/N=C/C=C/c3ccccc3[N+](=O)[O-])s2)cc1	0	0	?	0	0	0
Cc1ccc(-c2csc(NC(=O)c3ccc4c(=O)n5c(nc4c3)CCCCC5)n2)cc1	0[9.22 µM]	0	5.2µM	0	0	0
Cc1nn2c(-c3ccco3)nnc2c2ccccc12	0.56µM	0	0	0[1.84 µM]	-	0
Cc1cc(C)nc(OC(C(=O)O)C(OCc2ccccc2)(c2ccccc2)c2ccccc2)n1 (configuration not stated)	0	0	?	0	0	0
COCCCc1cc(F)c(S(=O)(=O)N2CCN(S(=O)(=O)c3ccc4c(c3)OCCO4)CC2)cc1F	-	-	0	-	-	0
O=C(Cc1ccc(Cl)cc1)N1CCc2ccccc2C1	0	0	0	10µM	-	0
O=C(/C=C/c1cccc([N+](=O)[O-])c1)N1CCOCC1	13µM	0	0	0	0	0
Cc1c(C(=O)N(Cc2ccc(Cl)cc2)CC2CCCO2)oc2ccc(F)cc12 (configuration not stated)	0	-	?	-	-	0
CCc1ccc(NC(=O)Nc2ccsc2C(=O)OC)cc1	13µM	0	?	0	?	0
SMILES	Nrf2 activator	IL2 activator	Nrf2 inh	BRCA1 expr up	p53 reactivator	A549 viability
COc1ccc(NC(=O)N2CCc3ccccc3C2)cc1	0	0	0	7.9µM	0	0
N/C(=N\OC(=O)c1cccc(Br)c1)c1ccccc1	7.08µM	0	-	0	0	0
CCOC(=O)N1CCN(C(=O)CN2C(=O)/C(=C\c3cccc(OC)c3)SC2=S)CC1	-	-	0	0	-	0
CC(=O)c1cccc(NC(=O)Nc2ccc3c(c2)OCO3)c1	0	0	0	11.2µM	0	0
COc1ccc(-n2nnnc2SCC(=O)NC2CC2)cc1	0	0	0	0	0	0
O=C(COc1ccccc1)Nc1nc2c(s1)CCCC2	0	0	?	3.2µM	0	0
C=Cc1cc2c(s1)c1cnn(Cc3ccccc3F)c(=O)c1n2C	-	-	0	-	-	0
COCCNC(=S)N1CCN(c2nc(-c3ccccc3)cs2)CC1	0	0	0	0	-	0
Cc1cnc(NC(=O)CSc2nnc(COc3ccccc3)o2)s1	0	0	0	0	0	0
O=C(CN1C(=O)c2ccccc2S1(=O)=O)c1ccc(F)cc1	0	0	13µM	0	0	0
CCCCOc1ncnc2c1[nH]c1ccc(OC)cc12	0	0	-	?	?	0
CCN(CC)S(=O)(=O)c1cc(NC(=O)CSc2n[nH]c(N)n2)ccc1C	0	0	0	0	0	0
CCOC(=O)Cn1c(=O)oc2cc(S(=O)(=O)Nc3cc(OC)cc(OC)c3)ccc21	0	-	0	-	-	0
CC(C)C(=O)NC(c1ccc(Cl)cc1Cl)c1ccc2cccnc2c1O (configuration not stated)	0	0	13µM	0	-	?
COc1ccc(-c2nc(C(N)=O)c3[nH]c(=O)n(-c4cccc(Cl)c4)c3n2)cc1OC	0	0	25.9µM	0	0	?
CCN(CC)c1ccc2cc(NC(=O)CCC(=O)O)c(=O)oc2c1	0	0	12µM	0	0	?
O=C(O)c1ccc2c(c1)C(=O)N([C@H](Cc1ccccc1)C(=O)O)C2=O	-	-	0	-	-	0
O=C(O)CCC(=O)Nc1ccccc1C(=O)NCCc1ccccc1	0	0	0	8.9µM	?	0
CCOCCCNC(=S)N1CCN(c2nc(-c3ccc(F)cc3)cs2)CC1	0	0	16µM	0	0	0
Cc1cccc(NC(=O)C(=O)NCC(c2cccnc2)N2CCc3ccccc3C2)c1C (configuration not stated)	0	-	0	-	-	0
CCC(NC(=O)c1cc(COc2ccc(F)cc2Cl)on1)c1ccncc1 (configuration not stated)	0	0	16.4µM	0	-	?
